# Laboratory results from PubChem BioAssay AID1159580 (chemical genetic matrix, 2015).
# Out of some 5,500 compounds screened, about 2,000 (36%) were called active. Roughly 18% stayed inconclusive and do not appear here. The list shows a part of the results. Values without a mark were called inactive. Rule as the data show it: active = normalized growth mostly below about 0.91 (no sharp cut-off); inconclusive = no clear call, values can overlap the other calls; inactive = mostly above about 0.92.
# Assay: chemical genetic growth profiling, strain panel (AID 1159580);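 also: tested at 20 µM; growth read once vehicle control cultures reached saturation at 30 °C; 1 = growth at the plate median or of vehicle wells; lower values mean less growth of the strain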
# Details: S. cerevisiae deletion strains, growth OD
# [1] = locus YBL105C, strain PKC1, hits give low values
# [2] = locus YBR135W, strain CKS1, hits give low values
# [3] = locus YBR136W, strain MEC1, hits give low values
# [4] = locus YDL017W, strain CDC7, hits give low values
# [5] = locus YDL108W, strain KIN28, hits give low values
# [6] = locus YDL214C, strain PRR2, hits give low values
# [7] = locus YDR052C, strain DBF4, hits give low values
# [8] = locus YDR226W, strain ADK1, hits give low values
# [9] = locus YDR477W, strain SNF1, hits give low values
# [10] = locus YER123W, strain YCK3, hits give low values
# [11] = locus YER133W, strain GLC7, hits give low values
# [12] = locus YFL029C, strain CAK1, hits give low values
# [13] = locus YFR003C, strain YPI1, hits give low values
# [14] = locus YFR019W, strain FAB1, hits give low values
# [15] = locus YFR028C, strain CDC14, hits give low values
# [16] = locus YGR040W, strain KSS1, hits give low values
# [17] = locus YGR052W, strain FMP48, hits give low values
# [18] = locus YGR092W, strain DBF2, hits give low values
# [19] = locus YHR030C, strain SLT2, hits give low values
# [20] = locus YHR079C, strain IRE1, hits give low values
# [21] = locus YHR082C, strain KSP1, hits give low values
# [22] = locus YHR205W, strain SCH9, hits give low values
# [23] = locus YIL147C, strain SLN1, hits give low values
# [24] = locus YJL095W, strain BCK1, hits give low values
# [25] = locus YJL157C, strain FAR1, hits give low values
# [26] = locus YJR016C, strain ILV3, hits give low values
# [27] = locus YJR066W, strain TOR1 (second series), hits give low values
# [28] = locus YJR066W, strain TOR1, hits give low values
# [29] = locus YKL048C, strain ELM1, hits give low values
# [30] = locus YKL067W, strain YNK1, hits give low values
# [31] = locus YKL101W, strain HSL1, hits give low values
# [32] = locus YLR113W, strain HOG1, hits give low values
# [33] = locus YLR133W, strain CKI1, hits give low values
# [34] = locus YLR403W, strain SFP1, hits give low values
# [35] = locus YML070W, strain DAK1, hits give low values
# [36] = locus YMR205C, strain PFK2 (second series), hits give low values
# [37] = locus YNL006W, strain LST8, hits give low values
# [38] = locus YNL020C, strain ARK1, hits give low values
# [39] = locus YNL161W, strain CBK1, hits give low values
# [40] = locus YNL183C, strain NPR1, hits give low values
# [41] = locus YNL222W, strain SSU72, hits give low values
# [42] = locus YNL307C, strain MCK1 (second series), hits give low values
# [43] = locus YOL136C, strain PFK27, hits give low values
# [44] = locus YOR061W, strain CKA2, hits give low values
# [45] = locus YOR119C, strain RIO1, hits give low values
# [46] = locus YOR231W, strain MKK1, hits give low values
# [47] = locus YOR329C, strain SCD5, hits give low values
# [48] = locus YPL031C, strain PHO85, hits give low values
# [49] = locus YPL153C, strain RAD53, hits give low values
# [50] = locus YPL204W, strain HRR25, hits give low values
# [51] = locus YPL209C, strain IPL1, hits give low values
# [52] = locus YPL256C, strain CLN2, hits give low values
# [53] = locus YPR025C, strain CCL1, hits give low values
# [54] = locus YPR111W, strain DBF20, hits give low values
# [55] = strain NNK1, hits give low values
smiles,measurement,setting,value
Clc1ccc(-c2cnc(Nc3cc(Cl)cc(Cl)c3)s2)cc1,normalized growth,[1],0.63 (active)
same,normalized growth,[2],0.869 (active)
same,normalized growth,[3],0.956
same,normalized growth,[4],0.972
same,normalized growth,[5],0.972
same,normalized growth,[6],0.134 (active)
same,normalized growth,[7],0.965
same,normalized growth,[8],0.964
same,normalized growth,[9],0.119 (active)
same,normalized growth,[10],0.158 (active)
same,normalized growth,[11],0.12 (active)
same,normalized growth,[12],0.514 (active)
same,normalized growth,[13],0.97
same,normalized growth,[14],0.175 (active)
same,normalized growth,[15],0.966
same,normalized growth,[16],0.142 (active)
same,normalized growth,[17],0.132 (active)
same,normalized growth,[18],0.148 (active)
same,normalized growth,[19],0.117 (active)
same,normalized growth,[20],0.204 (active)
same,normalized growth,[21],0.126 (active)
same,normalized growth,[22],0.0742 (active)
same,normalized growth,[23],0.961
same,normalized growth,[24],0.16 (active)
same,normalized growth,[25],0.149 (active)
same,normalized growth,[26],0.791 (active)
same,normalized growth,[27],0.116 (active)
same,normalized growth,[28],0.109 (active)
same,normalized growth,[29],0.215 (active)
same,normalized growth,[30],0.164 (active)
same,normalized growth,[31],0.174 (active)
same,normalized growth,[32],0.163 (active)
same,normalized growth,[33],0.117 (active)
same,normalized growth,[34],0.0226 (active)
same,normalized growth,[35],0.166 (active)
same,normalized growth,[36],0.16 (active)
same,normalized growth,[37],0.679 (active)
same,normalized growth,[38],0.133 (active)
same,normalized growth,[39],0.529 (active)
same,normalized growth,[40],0.136 (active)
same,normalized growth,[41],0.608 (active)
same,normalized growth,[42],0.225 (active)
same,normalized growth,[43],0.147 (active)
same,normalized growth,[44],0.135 (active)
same,normalized growth,[45],0.46 (active)
same,normalized growth,[46],0.229 (active)
same,normalized growth,[47],0.781 (active)
same,normalized growth,[48],0.148 (active)
same,normalized growth,[49],0.136 (active)
same,normalized growth,[50],0.13 (active)
same,normalized growth,[51],0.625 (active)
same,normalized growth,[52],0.196 (active)
same,normalized growth,[53],0.927
same,normalized growth,[54],0.674 (active)
same,normalized growth,[55],0.967
Clc1cccc(Nc2ncc(-c3ccc4c(c3)OCCCO4)s2)c1,normalized growth,"locus YAR019C, strain CDC15, hits give low values",0.978
same,normalized growth,[1],0.989
same,normalized growth,[2],0.981
same,normalized growth,[3],0.98
same,normalized growth,"locus YBR160W, strain CDC28, hits give low values",0.983
same,normalized growth,[4],0.988
same,normalized growth,"locus YDL028C, strain MPS1, hits give low values",0.956
same,normalized growth,"locus YDL101C, strain DUN1, hits give low values",1
same,normalized growth,[5],0.978
same,normalized growth,"locus YDL132W, strain cdc53, hits give low values",0.986
same,normalized growth,[6],0.893
same,normalized growth,[7],0.986
same,normalized growth,"locus YDR054C, strain cdc34, hits give low values",0.989
same,normalized growth,[8],0.988
same,normalized growth,[9],0.909
same,normalized growth,[10],0.864
same,normalized growth,[11],0.892
same,normalized growth,"locus YFL009W, strain cdc4, hits give low values",0.99
same,normalized growth,[12],0.977
same,normalized growth,[13],0.985
same,normalized growth,[14],0.898
same,normalized growth,[15],0.963
same,normalized growth,[16],0.905
same,normalized growth,[17],0.862
same,normalized growth,[18],0.88
same,normalized growth,[19],0.67 (active)
same,normalized growth,[20],0.663
same,normalized growth,[21],0.951
same,normalized growth,[22],0.824
same,normalized growth,[23],0.973
same,normalized growth,[24],0.731
same,normalized growth,"locus YJL128C, strain PBS2, hits give low values",0.951
same,normalized growth,[25],0.894
same,normalized growth,[26],0.994
same,normalized growth,[27],0.902
same,normalized growth,[28],0.95
same,normalized growth,[29],0.965
same,normalized growth,[30],0.927
same,normalized growth,[31],0.923
same,normalized growth,"locus YKL193C, strain SDS22, hits give low values",0.985
same,normalized growth,"locus YKL203C, strain TOR2, hits give low values",1.01
same,normalized growth,[32],0.682 (active)
same,normalized growth,[33],0.866
same,normalized growth,[34],0.881
same,normalized growth,[35],0.872
same,normalized growth,"locus YMR001C, strain CDC5, hits give low values",0.984
same,normalized growth,[36],0.894
same,normalized growth,"locus YMR277W, strain FCP1, hits give low values",0.968
same,normalized growth,[37],0.995
same,normalized growth,[38],0.86
same,normalized growth,[39],0.982
same,normalized growth,[40],0.799
same,normalized growth,"locus YNL207W, strain RIO2, hits give low values",0.987
same,normalized growth,[41],0.98
same,normalized growth,[42],0.864
same,normalized growth,"locus YOL078W, strain AVO1, hits give low values",0.972
same,normalized growth,[43],0.873
same,normalized growth,[44],0.86
same,normalized growth,[45],0.953
same,normalized growth,[46],0.759
same,normalized growth,[47],0.984
same,normalized growth,[48],0.889
same,normalized growth,[49],0.872
same,normalized growth,[50],0.86
same,normalized growth,[51],0.983
same,normalized growth,[52],0.717 (active)
same,normalized growth,[53],0.968
same,normalized growth,"locus YPR106W, strain ISR1, hits give low values",0.971
same,normalized growth,[54],0.959
same,normalized growth,[55],0.974
same,normalized growth,"strain TSCII, hits give low values",0.971
CN/C(=C\[N+](=O)[O-])NCCSCc1csc(CN(C)C)n1,normalized growth,[19],1.05
same,normalized growth,[20],1.04
same,normalized growth,[24],1.06
same,normalized growth,[28],0.927
same,normalized growth,[32],1.06
same,normalized growth,[40],0.996
same,normalized growth,[46],1.07
same,normalized growth,[52],1.08
